Experimental data from the supplement of paper PMC10849652.
About 7,900 targets were measured; listed, in parts, are those with a hit and a random draw of the rest. About 0.6% of all pairs of compound and target were hits.

Columns and labels:
Assay in all cases: log2 fold change, soluble protein after heating vs DMSO (PISA); higher = thermal stabilisation; K562 cells, 10 uM, 30 min; active = over 0.2 and 3.5 SD of the protein, either way, in both replicates (recomputed)
[1] = compound: COC1=CC=C(C=C1)CN2C=CC3=C2C=C(C=C3)C(=O)NO
Procedure, shortened: (§1)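 For each measurement, 10 μM compound was applied for 30 min to K562 cells at 2×10^6 cells/mL. Aliquots were heated for 3 min across 48°C-58°C, pooled, and extracted in PBS with 0.5% NP-40 at 4°C; the supernatant after 21,000xg for 90 min was soluble protein. This was quantified by TMTpro 16plex LC-MS/MS with channel sums equalised, and thermal stability was reported relative to control samples from duplicates, on a log2 fold-change scale.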

filanesib = compound: CON(C)C(=O)N1N=C(c2cc(F)ccc2F)S[C@@]1(CCCN)c1ccccc1 [filanesib]
Procedure, shortened: as §1

zotarolimus = compound: CO[C@H]1C[C@@H]2CC[C@@H](C)[C@@](O)(O2)C(=O)C(=O)N2CCCC[C@H]2C(=O)O[C@H]([C@H](C)C[C@@H]2CC[C@H](n3cnnn3)[C@H](OC)C2)CC(=O)[C@H](C)/C=C(\C)[C@@H](O)[C@@H](OC)C(=O)[C@H](C)C[C@H](C)/C=C/C=C/C=C/1C [zotarolimus]
Procedure, shortened: as §1

idasanutlin = compound: COc1cc(C(=O)O)ccc1NC(=O)[C@@H]1N[C@@H](CC(C)(C)C)[C@](C#N)(c2ccc(Cl)cc2F)[C@H]1c1cccc(Cl)c1F [idasanutlin]
Procedure, shortened: as §1

alisertib = compound: COc1cc(Nc2ncc3c(n2)-c2ccc(Cl)cc2C(c2c(F)cccc2OC)=NC3)ccc1C(=O)O [alisertib]
Procedure, shortened: as §1

[2] = compound: COc1cc2nc(-c3cc(F)ccc3O)nc(N[C@@H]3CNC[C@H]3C(C)(C)O)c2cc1OC
Procedure, shortened: as §1

gefitinib = compound: COc1cc2ncnc(Nc3ccc(F)c(Cl)c3)c2cc1OCCCN1CCOCC1 [gefitinib]
Procedure, shortened: as §1

[3] = compound: COc1cccc2cc(-c3nc([C@H]4CC[C@H](C(=O)O)CC4)n4ncnc(N)c34)[nH]c12
Procedure, shortened: as §1

lapatinib = compound: CS(=O)(=O)CCNCc1ccc(-c2ccc3ncnc(Nc4ccc(OCc5cccc(F)c5)c(Cl)c4)c3c2)o1 [lapatinib]
Procedure, shortened: as §1

pictilisib = compound: CS(=O)(=O)N1CCN(Cc2cc3nc(-c4cccc5[nH]ncc45)nc(N4CCOCC4)c3s2)CC1 [pictilisib]
Procedure, shortened: as §1

Measured: log2 fold change

COA6 isoform 2 (UniProt Q5JTJ3)
Sequence of UniProt Q5JTJ3 (Q5JTJ3 whole entry, looked up): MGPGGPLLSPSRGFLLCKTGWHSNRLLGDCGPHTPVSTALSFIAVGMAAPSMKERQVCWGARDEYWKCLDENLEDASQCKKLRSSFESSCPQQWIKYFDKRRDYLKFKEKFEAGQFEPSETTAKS
inactive: [1] 0.02 | filanesib -0.029 | zotarolimus 0.019 | idasanutlin -0.052 | alisertib 0.002 | [2] -0.042 | gefitinib -0.003 | [3] 0.022 | lapatinib -0.017 | pictilisib -0.006

CCAR1 (UniProt Q8IX12)
Sequence of UniProt Q8IX12 (Q8IX12 whole entry, looked up): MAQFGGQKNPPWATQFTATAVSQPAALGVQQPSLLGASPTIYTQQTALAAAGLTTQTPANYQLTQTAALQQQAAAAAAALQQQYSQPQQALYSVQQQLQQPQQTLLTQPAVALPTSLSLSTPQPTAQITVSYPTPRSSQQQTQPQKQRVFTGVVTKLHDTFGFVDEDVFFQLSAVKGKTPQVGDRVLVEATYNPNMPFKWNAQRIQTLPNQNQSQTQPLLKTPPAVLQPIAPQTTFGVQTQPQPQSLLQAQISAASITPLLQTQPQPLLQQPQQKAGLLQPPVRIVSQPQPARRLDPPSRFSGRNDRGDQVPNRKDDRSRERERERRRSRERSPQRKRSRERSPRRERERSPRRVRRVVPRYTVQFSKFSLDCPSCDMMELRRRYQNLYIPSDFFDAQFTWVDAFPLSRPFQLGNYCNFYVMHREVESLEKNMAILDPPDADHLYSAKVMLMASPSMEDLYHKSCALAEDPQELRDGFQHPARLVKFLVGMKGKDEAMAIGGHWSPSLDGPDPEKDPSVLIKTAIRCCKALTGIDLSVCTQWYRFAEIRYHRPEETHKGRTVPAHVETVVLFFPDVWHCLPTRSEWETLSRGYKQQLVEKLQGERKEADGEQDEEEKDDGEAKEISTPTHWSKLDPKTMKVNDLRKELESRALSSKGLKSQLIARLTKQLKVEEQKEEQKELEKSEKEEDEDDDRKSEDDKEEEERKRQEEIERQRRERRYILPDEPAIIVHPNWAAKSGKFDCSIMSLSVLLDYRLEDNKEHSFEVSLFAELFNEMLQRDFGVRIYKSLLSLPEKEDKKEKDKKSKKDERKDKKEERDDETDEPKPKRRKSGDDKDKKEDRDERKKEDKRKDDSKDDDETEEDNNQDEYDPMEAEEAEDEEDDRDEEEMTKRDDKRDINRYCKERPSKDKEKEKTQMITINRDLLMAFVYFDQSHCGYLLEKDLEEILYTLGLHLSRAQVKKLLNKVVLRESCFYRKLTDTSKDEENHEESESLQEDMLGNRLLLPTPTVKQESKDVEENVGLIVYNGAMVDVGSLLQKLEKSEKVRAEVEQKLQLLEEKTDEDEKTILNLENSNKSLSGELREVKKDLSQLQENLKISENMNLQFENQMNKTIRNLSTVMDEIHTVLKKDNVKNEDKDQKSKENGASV
inactive: [1] 0.018 | filanesib -0.105 | zotarolimus 0.011 | idasanutlin -0.041 | alisertib -0.056 | [2] -0.02 | gefitinib 0.027 | [3] 0.014 | lapatinib 0.003 | pictilisib -0.072

CALCOCO2 isoform 4 (UniProt Q13137)
Sequence of UniProt Q13137 (Q13137 whole entry, looked up): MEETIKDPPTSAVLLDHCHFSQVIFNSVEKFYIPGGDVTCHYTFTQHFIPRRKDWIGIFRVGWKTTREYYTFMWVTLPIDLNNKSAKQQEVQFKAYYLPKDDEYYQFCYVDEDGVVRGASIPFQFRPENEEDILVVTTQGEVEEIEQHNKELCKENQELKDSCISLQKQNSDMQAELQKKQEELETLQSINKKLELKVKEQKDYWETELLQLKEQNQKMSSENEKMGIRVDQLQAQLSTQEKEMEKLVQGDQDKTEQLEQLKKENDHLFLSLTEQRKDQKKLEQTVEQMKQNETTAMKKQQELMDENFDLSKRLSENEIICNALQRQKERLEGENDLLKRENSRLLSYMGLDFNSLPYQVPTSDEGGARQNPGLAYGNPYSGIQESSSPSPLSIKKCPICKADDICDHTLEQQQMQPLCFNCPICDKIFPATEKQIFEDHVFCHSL
inactive: [1] -0.041 | filanesib -0.166 | zotarolimus -0.044 | idasanutlin 0.014 | alisertib 0 | [2] 0.018 | gefitinib -0.07 | [3] -0.08 | lapatinib 0 | pictilisib 0.031

CDC25B isoform 4 (UniProt P30305)
inactive: [1] -0.038 | filanesib 0.005 | zotarolimus -0.056 | idasanutlin 0.052 | alisertib -0.018 | [2] 0.026 | gefitinib -0.013 | [3] 0.068 | lapatinib -0.012 | pictilisib 0.03

C4A (UniProt P0C0L4)
active: zotarolimus -0.615
inactive: [1] 0.042 | filanesib 0.014 | idasanutlin 0.068 | alisertib -0.005 | [2] 0.001 | gefitinib -0.198 | [3] 0.175 | lapatinib -0.078 | pictilisib -0.291

COX15 (UniProt Q7KZN9)
inactive: [1] 0.04 | filanesib -0.046 | zotarolimus 0.005 | idasanutlin -0.055 | alisertib -0.054 | [2] -0.012 | gefitinib -0.001 | [3] 0.052 | lapatinib 0.001 | pictilisib 0.071

COX7B (UniProt P24311)
inactive: [1] 0.112 | filanesib 0.028 | zotarolimus -0.003 | idasanutlin -0.012 | alisertib 0.038 | [2] -0.018 | gefitinib 0.023 | [3] 0.094 | lapatinib -0.009 | pictilisib -0.039

CKS1B (UniProt P61024)
inactive: [1] -0.045 | filanesib 0.047 | zotarolimus 0.013 | idasanutlin -0.011 | alisertib -0.012 | [2] -0.048 | gefitinib -0.008 | [3] 0.031 | lapatinib 0.004 | pictilisib -0.007

CHMP4B (UniProt Q9H444)
inactive: [1] -0.101 | filanesib -0.106 | zotarolimus -0.015 | idasanutlin 0.034 | alisertib -0.036 | [2] 0.044 | gefitinib -0.005 | [3] 0.08 | lapatinib -0.09 | pictilisib -0.094

CPD (UniProt O75976)
Sequence of UniProt O75976 (O75976 whole entry, looked up): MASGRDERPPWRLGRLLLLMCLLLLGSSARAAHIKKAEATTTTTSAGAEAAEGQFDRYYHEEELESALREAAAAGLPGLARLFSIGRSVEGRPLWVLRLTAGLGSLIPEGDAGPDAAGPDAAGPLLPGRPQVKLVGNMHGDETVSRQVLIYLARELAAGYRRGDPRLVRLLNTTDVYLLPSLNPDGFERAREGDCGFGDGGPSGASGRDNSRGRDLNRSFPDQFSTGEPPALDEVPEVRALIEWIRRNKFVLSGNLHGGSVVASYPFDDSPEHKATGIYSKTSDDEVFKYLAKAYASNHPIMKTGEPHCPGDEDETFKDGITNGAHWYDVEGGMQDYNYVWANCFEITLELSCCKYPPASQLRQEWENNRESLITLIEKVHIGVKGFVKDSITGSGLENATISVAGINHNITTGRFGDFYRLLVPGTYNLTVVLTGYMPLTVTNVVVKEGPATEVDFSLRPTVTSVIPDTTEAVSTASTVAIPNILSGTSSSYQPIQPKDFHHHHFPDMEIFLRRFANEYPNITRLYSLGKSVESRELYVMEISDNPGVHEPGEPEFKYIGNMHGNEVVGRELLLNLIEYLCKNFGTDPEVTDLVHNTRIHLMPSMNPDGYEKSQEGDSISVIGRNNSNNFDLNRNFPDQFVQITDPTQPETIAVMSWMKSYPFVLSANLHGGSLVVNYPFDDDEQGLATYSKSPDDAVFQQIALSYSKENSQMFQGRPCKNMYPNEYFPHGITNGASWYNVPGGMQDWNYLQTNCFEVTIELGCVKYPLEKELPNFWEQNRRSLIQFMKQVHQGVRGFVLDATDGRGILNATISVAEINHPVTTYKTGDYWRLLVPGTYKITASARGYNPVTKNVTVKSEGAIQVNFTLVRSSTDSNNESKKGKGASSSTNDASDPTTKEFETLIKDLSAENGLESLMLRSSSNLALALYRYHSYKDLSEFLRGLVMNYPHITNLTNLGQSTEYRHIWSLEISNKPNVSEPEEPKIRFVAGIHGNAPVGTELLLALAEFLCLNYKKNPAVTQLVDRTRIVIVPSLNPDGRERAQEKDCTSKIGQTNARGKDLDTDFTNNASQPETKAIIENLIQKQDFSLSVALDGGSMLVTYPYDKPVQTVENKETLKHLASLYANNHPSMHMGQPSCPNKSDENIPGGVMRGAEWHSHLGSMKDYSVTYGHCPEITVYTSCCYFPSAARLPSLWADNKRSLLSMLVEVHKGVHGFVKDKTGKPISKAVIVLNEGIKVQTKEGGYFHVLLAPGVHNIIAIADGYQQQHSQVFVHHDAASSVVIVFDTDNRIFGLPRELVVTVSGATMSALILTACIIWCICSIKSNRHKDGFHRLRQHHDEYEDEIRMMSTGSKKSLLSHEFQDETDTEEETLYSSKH
inactive: [1] 0.022 | filanesib 0.082 | zotarolimus -0.045 | idasanutlin -0.005 | alisertib -0.038 | [2] 0.046 | gefitinib 0.007 | [3] 0.015 | lapatinib -0.01 | pictilisib 0.034

CETN3 (UniProt O15182)
inactive: [1] -0.211 | filanesib -0.026 | zotarolimus 0.041 | idasanutlin 0.068 | alisertib -0.058 | [2] 0.161 | gefitinib -0.001 | [3] 0.072 | lapatinib -0.175 | pictilisib 0.061

CAD (UniProt P27708)
inactive: [1] 0.019 | filanesib -0.054 | zotarolimus -0.014 | idasanutlin -0.03 | alisertib -0.058 | [2] -0.011 | gefitinib -0.044 | [3] 0.047 | lapatinib -0.031 | pictilisib -0.04

CDK6 (UniProt Q00534)
inactive: [1] -0.012 | filanesib 0.037 | zotarolimus 0.021 | idasanutlin -0.06 | alisertib -0.051 | [2] 0.036 | gefitinib 0 | [3] -0.012 | lapatinib -0.019 | pictilisib 0.015

CSNK2A1 (UniProt P68400)
inactive: [1] -0.025 | filanesib 0.03 | zotarolimus -0.015 | idasanutlin -0.009 | alisertib -0.073 | [2] -0.167 | gefitinib -0.023 | [3] 0.066 | lapatinib 0.032 | pictilisib 0.102

CDK12 (UniProt Q9NYV4)
inactive: [1] -0.019 | filanesib 0.463 | zotarolimus -0.072 | idasanutlin 0.303 | alisertib 0.062 | [2] -0.226 | gefitinib 0.005 | [3] -0.03 | lapatinib 0.134 | pictilisib -0.018

CPT2 (UniProt P23786)
active: zotarolimus 0.798 | idasanutlin 0.806
inactive: [1] 0.114 | filanesib -0.207 | alisertib -0.067 | [2] -0.199 | gefitinib 0.343 | [3] -0.005 | lapatinib 0.058 | pictilisib 0.57

CNN2 (UniProt Q99439)
Sequence of UniProt Q99439 (Q99439 whole entry, looked up): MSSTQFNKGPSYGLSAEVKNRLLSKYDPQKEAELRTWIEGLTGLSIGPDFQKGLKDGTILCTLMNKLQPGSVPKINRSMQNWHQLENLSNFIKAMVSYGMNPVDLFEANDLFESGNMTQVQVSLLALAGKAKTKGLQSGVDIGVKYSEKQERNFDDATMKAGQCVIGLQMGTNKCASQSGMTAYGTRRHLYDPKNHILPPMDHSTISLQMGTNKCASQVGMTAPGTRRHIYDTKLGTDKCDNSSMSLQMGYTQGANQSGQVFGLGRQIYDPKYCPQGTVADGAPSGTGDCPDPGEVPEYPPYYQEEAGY
inactive: [1] -0.008 | filanesib -0.058 | zotarolimus -0.002 | idasanutlin -0.029 | alisertib -0.007 | [2] 0.021 | gefitinib 0.012 | [3] -0.065 | lapatinib -0.041 | pictilisib -0.054

CAVIN1 (UniProt Q6NZI2)
inactive: [1] -0.012 | filanesib 0.109 | zotarolimus 0 | idasanutlin 0.15 | alisertib -0.098 | [2] -0.107 | gefitinib -0.1 | [3] -0.159 | lapatinib 0.089 | pictilisib -0.094

COPS4 (UniProt Q9BT78)
inactive: filanesib -0.067 | zotarolimus 0.032 | idasanutlin -0.039 | alisertib -0.054 | [2] -0.035 | gefitinib -0.007 | [3] 0.019 | lapatinib 0.025 | pictilisib -0.011
active: [1] 0.219

CAMKK2 (UniProt Q96RR4)
inactive: [1] -0.063 | filanesib 0.085 | zotarolimus -0.077 | idasanutlin -0.091 | alisertib -0.377 | [2] 0.12 | gefitinib 0.019 | [3] 0.015 | lapatinib 0.025 | pictilisib 0.035

CNOT2 (UniProt Q9NZN8)
inactive: [1] -0.006 | filanesib 0.006 | zotarolimus 0.014 | idasanutlin 0.005 | alisertib -0.01 | [2] 0.021 | gefitinib 0.017 | [3] -0.021 | lapatinib 0.048 | pictilisib 0.04

CCDC59 (UniProt Q9P031)
inactive: [1] 0.024 | filanesib 0.301 | zotarolimus -0.008 | idasanutlin 0.225 | alisertib -0.124 | [2] -0.013 | gefitinib -0.066 | [3] -0.054 | lapatinib -0.034 | pictilisib -0.234

CCM2 isoform 2 (UniProt Q9BSQ5)
Sequence of UniProt Q9BSQ5 (Q9BSQ5 whole entry, looked up): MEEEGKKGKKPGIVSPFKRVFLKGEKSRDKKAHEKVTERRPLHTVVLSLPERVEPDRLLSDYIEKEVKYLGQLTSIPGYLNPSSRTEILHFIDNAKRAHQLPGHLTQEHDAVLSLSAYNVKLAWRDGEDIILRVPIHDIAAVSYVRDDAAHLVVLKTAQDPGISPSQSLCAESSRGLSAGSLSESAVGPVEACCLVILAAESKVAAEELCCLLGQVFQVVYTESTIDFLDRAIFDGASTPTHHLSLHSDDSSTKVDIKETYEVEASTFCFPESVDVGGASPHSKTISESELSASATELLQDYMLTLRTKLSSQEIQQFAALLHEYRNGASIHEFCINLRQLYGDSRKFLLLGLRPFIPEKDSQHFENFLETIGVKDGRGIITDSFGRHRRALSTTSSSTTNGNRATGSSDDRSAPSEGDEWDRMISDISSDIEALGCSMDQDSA
inactive: [1] -0.093 | filanesib 0.026 | zotarolimus 0.057 | alisertib -0.04 | [2] 0.154 | [3] 0.056 | lapatinib 0.006 | pictilisib 0.022

CRTC2 (UniProt Q53ET0)
inactive: [1] -0.004 | filanesib -0.019 | idasanutlin 0.086 | alisertib 0 | gefitinib -0.056 | [3] 0.066 | lapatinib 0.079
active: [2] -0.509

COMMD1 (UniProt Q8N668)
Sequence of UniProt Q8N668 (Q8N668 whole entry, looked up): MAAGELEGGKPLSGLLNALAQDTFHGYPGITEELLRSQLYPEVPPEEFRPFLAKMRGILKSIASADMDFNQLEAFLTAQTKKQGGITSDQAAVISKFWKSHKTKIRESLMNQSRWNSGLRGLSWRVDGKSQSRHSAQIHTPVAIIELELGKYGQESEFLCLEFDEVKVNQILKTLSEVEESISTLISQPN
inactive: [1] 0.054 | filanesib 0.06 | alisertib -0.151 | [2] 0.029 | gefitinib -0.01 | [3] -0.04 | lapatinib -0.029 | pictilisib 0.006

CRTC1 isoform 2 (UniProt Q6UUV9)
inactive: filanesib -0.002 | idasanutlin -0.021 | [2] 0.138 | lapatinib 0.028 | pictilisib -0.013
active: [1] -0.39

CIR1 (UniProt Q86X95)
Sequence of UniProt Q86X95 (Q86X95 whole entry, looked up): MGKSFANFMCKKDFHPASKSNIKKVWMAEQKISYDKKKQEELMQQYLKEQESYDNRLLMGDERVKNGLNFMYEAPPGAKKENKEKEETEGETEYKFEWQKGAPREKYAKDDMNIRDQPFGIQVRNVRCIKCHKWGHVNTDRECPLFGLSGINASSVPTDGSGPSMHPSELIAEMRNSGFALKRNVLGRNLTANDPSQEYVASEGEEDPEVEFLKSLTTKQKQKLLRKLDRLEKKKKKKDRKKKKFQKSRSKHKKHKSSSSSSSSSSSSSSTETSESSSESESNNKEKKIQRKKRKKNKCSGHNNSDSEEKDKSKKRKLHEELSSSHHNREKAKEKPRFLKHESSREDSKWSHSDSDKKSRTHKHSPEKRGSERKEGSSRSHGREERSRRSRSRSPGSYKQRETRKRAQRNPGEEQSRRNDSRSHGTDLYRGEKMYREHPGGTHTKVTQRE
inactive: [1] -0.022 | filanesib 0.247 | zotarolimus -0.064 | idasanutlin 0.161 | alisertib -0.081 | [2] -0.019 | [3] -0.024 | lapatinib 0.078 | pictilisib -0.365

CCNC (UniProt P24863)
inactive: [1] -0.198 | filanesib 0.013 | zotarolimus -0.026 | idasanutlin -0.156 | alisertib -0.036 | [3] 0.013 | pictilisib 0.079

CCDC167 (UniProt Q9P0B6)
Sequence of UniProt Q9P0B6 (Q9P0B6 whole entry, looked up): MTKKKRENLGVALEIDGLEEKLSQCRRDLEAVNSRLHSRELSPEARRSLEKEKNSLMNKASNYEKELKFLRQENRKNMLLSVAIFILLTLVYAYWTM
inactive: [1] -0.054 | filanesib -0.024 | zotarolimus -0.027 | alisertib -0.068 | [2] -0.148 | gefitinib -0.021 | [3] -0.105 | lapatinib 0.016 | pictilisib 0.047

CRYM-AS1 (UniProt A6NIL9)
inactive: [1] 0.159 | filanesib 0.047 | zotarolimus 0.146 | idasanutlin -0.364 | alisertib 0.037 | gefitinib -0.16 | [3] -0.041 | pictilisib 0.109

CSNK1A1 (UniProt P48729)
Sequence of UniProt P48729 (P48729 whole entry, looked up): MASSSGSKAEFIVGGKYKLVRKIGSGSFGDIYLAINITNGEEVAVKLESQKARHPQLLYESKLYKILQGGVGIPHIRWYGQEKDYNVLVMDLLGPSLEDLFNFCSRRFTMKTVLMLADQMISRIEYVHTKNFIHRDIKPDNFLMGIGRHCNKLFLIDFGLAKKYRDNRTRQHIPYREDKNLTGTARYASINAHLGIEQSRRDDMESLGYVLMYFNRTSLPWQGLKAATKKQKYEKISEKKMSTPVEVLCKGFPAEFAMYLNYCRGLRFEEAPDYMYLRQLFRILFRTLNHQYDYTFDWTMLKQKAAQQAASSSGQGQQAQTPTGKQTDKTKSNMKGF
inactive: [1] 0.147 | filanesib 0.08 | zotarolimus 0.024 | idasanutlin 0.094 | [2] -0.214 | gefitinib -0.106 | [3] -0.036 | lapatinib 0.019 | pictilisib 0.024
